{
  "source": "PubChem BioAssay AID504725",
  "about": "(Broad Institute, 2011)",
  "note": "Entries with a potency or affinity are not part of this list. A number with no mark means an inactive call. The rule behind the calls is not given here.",
  "data": [
    {"target": "KSHV LANA C-terminal domain (residues 932-1162) binding to LBS DNA (UniProt O40947)", "experiment": "KSHV LANA DNA-binding disruption – biochemical, fluorescence polarization, cherry-picked samples, dose response (AID 504725)", "settings": "MBP-C-LANA / FAM-LBS DNA fluorescence polarization; series mostly up to 35 µM; activity change, negative = inhibition: at the top concentration", "units": {"activity change, negative = inhibition": "%"}, "values": [
      {"smiles": "O=c1c2ccccc2nc(/C=C\\c2ccccc2[N+](=O)[O-])n1-c1ccccc1O", "activity change, negative = inhibition": -4.88},
      {"smiles": "CCCCc1ccc(C(=O)O)nc1", "activity change, negative = inhibition": -11.9},
      {"smiles": "CCn1c(O)c(N=Nc2cccc(S(=O)(=O)N3CCOCC3)c2)c(=O)n(CC)c1=S", "activity change, negative = inhibition": 0.812},
      {"smiles": "CC(C)CC(=O)Nc1ccc(S(=O)(=O)N2CC3CC(C2)c2cccc(=O)n2C3)cc1", "note": "(stereo not drawn)", "activity change, negative = inhibition": -0.361},
      {"smiles": "CC(OC(=O)c1cn(C)c2ccccc12)C(=O)N1CCCC1", "note": "(stereo not drawn)", "activity change, negative = inhibition": 1.34},
      {"smiles": "O=c1[nH]c(=O)n(C2CCCCC2)c(O)c1C=Nc1ccc(N2CCOCC2)cc1", "activity change, negative = inhibition": -1.79},
      {"smiles": "CCOC(=O)c1c(/N=C/c2c(O)n(-c3cccc(C)c3)c(=O)[nH]c2=O)sc2c1CCCC2", "activity change, negative = inhibition": -1.71},
      {"smiles": "COC(=O)C1=C(c2ccc(OC(F)(F)F)cc2)C[C@@H]2CC[C@H]1N2C(=O)NC1CCCCC1", "activity change, negative = inhibition": -1.08},
      {"smiles": "Cc1cc(=O)oc2cc(OCC(=O)N3CCN(Cc4ccc5c(c4)OCO5)CC3)ccc12", "activity change, negative = inhibition": 4.13},
      {"smiles": "COCCNC(=O)Cn1cc(/C=C2\\C(=O)NC(=O)N(c3cccc(C)c3C)C2=O)c2ccccc21", "activity change, negative = inhibition": 0.685},
      {"smiles": "Cc1cc(OCC(=O)OC(C)(C)C)c2c3c(c(=O)oc2c1)CCC3", "activity change, negative = inhibition": 4.26},
      {"smiles": "CN(C)C1C(=O)C(C(N)=O)=C(O)C2(O)C(=O)C3=C(O)c4c(O)cccc4C(C)(O)C3C(O)C12", "note": "(stereo not drawn)", "activity change, negative = inhibition": 1.03},
      {"smiles": "CC(Cc1ccccc1)NC(=O)NC(C)Cc1ccccc1", "note": "(stereo not drawn)", "activity change, negative = inhibition": -8.14}
    ]}
  ]
}
